Screen size: about 76,000 compounds; about 1,900 (2.5%) were called active. Another 5% or so got no clear call; they are omitted. The sample as a whole holds a higher share of actives than the screen did. A number with no mark means an inactive call. Calls come from the whole dose curve; as a rule, active = well fitted inhibition curve with a large enough effect; inconclusive = small, poorly fitted or top-dose-only effect; inactive = flat fitted curve, though single readings scatter.
% is set by controls: 0 for no effect and ±100 for the full control effect; potency is the fitted concentration of half-maximal effect.

Luciferin 4-monooxygenase (Photinus pyralis), sequence (P08659 whole entry, looked up): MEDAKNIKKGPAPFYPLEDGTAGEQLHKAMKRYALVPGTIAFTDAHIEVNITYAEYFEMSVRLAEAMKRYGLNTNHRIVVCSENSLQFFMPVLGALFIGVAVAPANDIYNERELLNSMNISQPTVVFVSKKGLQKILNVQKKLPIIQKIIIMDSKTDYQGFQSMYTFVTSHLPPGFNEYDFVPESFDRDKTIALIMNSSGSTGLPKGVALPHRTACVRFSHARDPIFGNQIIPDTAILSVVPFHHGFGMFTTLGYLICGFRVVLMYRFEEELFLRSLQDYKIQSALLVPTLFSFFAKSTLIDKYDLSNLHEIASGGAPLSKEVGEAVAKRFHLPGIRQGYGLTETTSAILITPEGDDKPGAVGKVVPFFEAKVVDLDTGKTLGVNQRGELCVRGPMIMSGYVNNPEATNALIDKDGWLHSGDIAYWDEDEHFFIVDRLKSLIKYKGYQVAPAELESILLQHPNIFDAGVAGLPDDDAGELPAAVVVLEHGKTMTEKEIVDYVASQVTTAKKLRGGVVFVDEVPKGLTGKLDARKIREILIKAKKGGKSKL

The test concerns the target Luciferin 4-monooxygenase (Photinus pyralis) (UniProt P08659). As to the kind of experiment: Firefly luciferase inhibition profiling of diverse chemical library using quantitative high-throughput screening. Note: nearly all actives have a fitted effect of over 65% in size. Particulars: purified P. pyralis luciferase, luminescence, biochemical; series mostly up to 115 µM; activity change, negative = inhibition: at the top concentration. The method in brief:
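Luminescence read by CCD imager after adding enzyme (10nM final) to wells holding compound, titrated in qHTS. Substrates 10uM each D-luciferin and ATP; buffer 50mM Tris acetate pH 7.5, 10mM Mg acetate, Tween-20, BSA.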
In the case of `CN(Cc1ccccc1)Cc1cc(CC2(NCc3ccc(OC(F)(F)F)cc3)COC2)no1`, the “activity change, negative = inhibition” value is -4.86%.
With `COCc1noc(-c2ccc(NCCN3CCNC3=O)nc2)n1`, the “activity change, negative = inhibition” value was 8.32%.
Same read-out and setting: then `COc1cccc(CC(=O)NCCc2noc(-c3cccnc3)n2)c1`, with -5.71%; and `O=C(NC1CCN(Cc2ccc(F)c(F)c2)CC1)c1ccc2nccn2c1`, with 10.6%.
Same read-out and setting: in the case of `O=C(c1ccncc1)N1CCC(c2cc(-c3ccc(F)cc3)n[nH]2)CC1` it was -7.89%; in that of `CCC1(N2CCN(C(=O)c3ccc(N(C)C)cc3)CC2)CCN(S(C)(=O)=O)C1` (stereo unspecified), -21.9%.
`O=C(NCC1CC1)C1CCN(C(=O)c2ncn3c2COC(c2ccccc2)C3)CC1` (stereo unspecified): the Potency is 10 µM (active).
On to `Cc1ccc(C(=O)N[C@H]2CO[C@H]3[C@@H]2OC[C@@H]3n2nnnc2Oc2ccc(-n3ccnc3)cc2)cc1`, for which the “activity change, negative = inhibition” value is 11.5%.
With `O=C(Nc1cccc(F)c1)c1cc2n(n1)CC(c1ccc(Cl)cc1)OC2` (stereo unspecified), the “activity change, negative = inhibition” value is -12.7%.
Still for that read-out and setting: then `COc1ccc(C2Cn3nnc(C(=O)N4CCN(C(=O)c5cccc(Cl)c5)CC4)c3CO2)cc1` (stereo unspecified), with -2.01%.
With `CC(C)CCN1CCC2(CC1)C(=O)NCN2Cc1ccc(Cl)cc1`, the “activity change, negative = inhibition” value is -1.9%.
With `O=C(Nc1cccc(Br)c1)C1CC(=O)N(c2n[nH]c3cccc(F)c23)C1` (stereo unspecified), the “activity change, negative = inhibition” value is -2.06%.
Same read-out and setting: then `COCCCN(CCC(=O)N1CCC(C)CC1)C(=O)c1cc(C)oc1C`, with -5.89%; and `COc1ccc2[nH]c(C[C@@H]3C[C@@H](C(C)C)[C@H](CNC4CCN(C)CC4)C=C3C)nc2n1`, with -4.88% [at 172 µM]; and `CC(=O)N1CCC(C(=O)NCC2CCN(c3cc(-c4ccc(C)cc4)[nH]n3)CC2)CC1`, with -16.5%.
With `Oc1ccc(-c2ccc(-c3nc(CCc4ccccc4)no3)cn2)cc1`, the “activity change, negative = inhibition” value was -3.85%.
On the same count and under the same terms, in the case of `CSc1ccc(CNC(=O)c2cc3c(N4CCCC4)nc(C)cn3n2)cc1` it was -11.2%; in that of `CCOc1ccccc1-c1noc(-c2nnn3c2COC(c2ccc(Cl)cc2)C3)n1` (stereo unspecified), -3.59%.
On the same count and under the same terms, then `CCCCc1nc2cc(C(=O)N3CCCC3c3cc(C(C)C)on3)ccc2o1` (stereo unspecified), with 0%; and `O=[S+]([O-])(Nc1ccccc1)c1ccc2c(c1)OCCN(CC1CC1)C2`, with -6.01% [at 172 µM].
The same measure, in the same setting: in the case of `Cc1ccc(CN2CC[C@@](C)(O)[C@H](N3CCCC3)C2)s1` it was 15.5%; in that of `COc1ccc(CN2CCC3(CC2)CC(=O)c2ccc(Cl)cc2O3)cc1`, -10.1%.
For the compound `OCc1cccc(-c2cc3c(cn2)CN(Cc2ccccc2)CCN3)c1`, the Potency was 14.1 µM (active).
Consider `CC(=O)N1CCC(Cc2ccc(C(=O)NC3CC3)cc2)CC1`, for which the “activity change, negative = inhibition” value is 4.35%.
On the same count and under the same terms, in the case of `Cn1cccc1C(=O)NC1CCN(c2cc(-c3ccccc3)[nH]n2)CC1` it was -5.36%.
`CC(C)CNC(=O)N1CCCC(c2noc(COc3ccccc3F)n2)C1` (stereo unspecified): the “activity change, negative = inhibition” value is -20.3%.
On the same count and under the same terms, in the case of `C[C@H]1CN(C(=O)Nc2cc(F)cc(F)c2)C[C@@H]1c1nc(-c2ccncc2)no1` it was -17.8%; in that of `Cc1ccc(C(=O)N2CC(N(Cc3cccnc3)CC(C)C)C2)s1`, -2.49%.
In the case of `O=C(C1CC1)N1CCCC(c2noc(COc3ccccc3F)n2)C1` (stereo unspecified), the Potency was 35.5 µM (active).
For `COc1ccc(C2Cn3cnc(C(=O)N4CCC(C(=O)NC5CCCC5)CC4)c3CO2)cc1` (stereo unspecified), the “activity change, negative = inhibition” value was -18.2%.
On to `Cc1ccc(C(=O)Nc2ccc(C(O)[C@H]3COCC(=O)N3Cc3ccccc3F)cc2)cc1` (stereo partly specified), for which the Potency is 28.2 µM (active).
In the case of `COc1cccc(-c2nc3ccc(-c4ccc5c(c4)OCO5)cc3o2)c1OC`, the Potency is 1.12 µM (active).
Turning to `Cc1ccc(C(=O)N2CCC(CCC(=O)N3CCc4ccccc4C3)CC2)cc1`, the Potency was 22.4 µM (active).
For `Cc1ccc(-c2nc(C(=O)N3CCN(c4ccccn4)CC3)no2)cc1`, the Potency is 14.1 µM (active).
As to `O=C(c1cc(-c2ccccc2)n[nH]1)N1CC2CC(C1)[C@H]1CCCC(=O)N1C2` (stereo partly specified), the “activity change, negative = inhibition” value is 0%.
Same read-out and setting: in the case of `Cc1ccc([S+](=O)([O-])N2CCn3c(nn(-c4ccncc4)c3=O)C2)cc1` it was -6.68%.
For `O=C(CCCc1ccccc1)N1CCC2(CC1)CC(O)CCO2` (stereo unspecified), the Potency is 5.62 µM (active).
Consider `Fc1ccccc1CN1CCNc2cc(Nc3cccnc3)ncc2C1`, for which the Potency is 50.1 µM (active).
Regarding `O=C(Nc1ccccc1)N1CCC2(CC1)CC(Cc1ccccc1)=NO2`, the “activity change, negative = inhibition” value is -3.26%.
Same read-out and setting: in the case of `COc1cccc(CC(=O)N2CCCn3nc(C)c(-c4ccccc4OCc4ccccc4)c32)c1` it was 0.241%; in that of `CC(C)Oc1ccc(CNC(=O)C2Cn3cccc3C(=O)N2Cc2cccnc2)cc1` (stereo unspecified), -0.877%.
As to `CCOc1cccc(CNC(=O)c2cc3n(n2)CC(c2ccc(Cl)cc2)OC3)c1` (stereo unspecified), the “activity change, negative = inhibition” value is -7.87%.
The same measure, in the same setting: in the case of `COc1ccc(C2Cn3cnc(C(=O)N4CCC(C(=O)NCc5cccc(F)c5)CC4)c3CO2)cc1` (stereo unspecified) it was -5.68%; in that of `CCC(CC)C(=O)N1CCC(N2CCCC(C(=O)NCc3ccccc3)C2)CC1` (stereo unspecified), 5.16%.
Same read-out and setting: then `COc1ccc(C2Cn3cnc(C(=O)N4CCC(C(=O)Nc5cc(C)cc(C)c5)CC4)c3CO2)cc1` (stereo unspecified), with -24%.
Take `CCN1c2cc(C(=O)NC3CCN(Cc4ccccc4)CC3)ccc2C(=O)N2CCCCC21` (stereo unspecified): the “activity change, negative = inhibition” value was 1.15%.
On the same count and under the same terms, in the case of `CC(C)CNc1ccc2nnc(-c3ccccn3)n2n1` it was 13.6% [at 230 µM].
Regarding `c1ccc(CNC[C@H]2Cn3cc(-c4ccccc4)nc3CO2)cc1`, the Potency was 63.1 µM (active).
On the same count and under the same terms, in the case of `CCCNC(=O)CCC1CCN(C(=O)c2ccc(C)cc2)CC1` it was 31.6 µM (active).
In the case of `COc1cc(F)ccc1-c1ccnc2nc(C(C)C)nn12`, the “activity change, negative = inhibition” value is -0.38%.
The same measure, in the same setting: in the case of `COc1ccccc1-c1cn(C)c(=O)n2cc(COc3ccc(C(=O)O)cc3)nc12` it was 1.32% [at 172 µM].
With `O=C(c1ccccc1)N1CCCC(c2noc(COc3ccccc3)n2)C1` (stereo unspecified), the “activity change, negative = inhibition” value is -6.88%.
On to `CC(C)NC(=O)N1CCC[C@@H](O)[C@H](NC(=O)c2ccc(OCC(N)=O)cc2)C1`, for which the “activity change, negative = inhibition” value is 0.824% [at 172 µM].
Still for that read-out and setting: in the case of `CNC(=O)[C@@H]1CN(C(=O)Cc2c[nH]c3ccccc23)C[C@H]1COC` it was -1.71%.
As for `COc1ccccc1CN1CCN(C(=O)CCC[C@H]2NC[C@@H]3C[C@H]2CN(Cc2ccccc2)C3)CC1`, the “activity change, negative = inhibition” value was -21%.
On the same count and under the same terms, in the case of `CCCN1C(=O)Cc2cc(C(=O)NC3CC3)ccc21` it was -3.75%.
